Bioassay records deposited in PubChem BioAssay by National Center for Advancing Translational Sciences (NCATS).
Most compounds without a hit are left out; they make up all but 3.7% or so of the library.
GLP-1R inv ag = inverse agonists of human GLP-1 receptor; HEK293 GLP-1R CRE-luciferase, luminescence, 24 h; GLP-1R form is constitutively active; Potency, µM (titrated, usually from 38.3 µM), for inactives: top-dose activity change, negative = inhibition, actives largely listed as inhibitors; actives 1.6% (n = 410,000); note: % is set by controls: 0 for no effect and ±100 for the full control effect; nearly all actives have a fitted effect of over 55% in size
Target sequence (P43220 whole entry, looked up): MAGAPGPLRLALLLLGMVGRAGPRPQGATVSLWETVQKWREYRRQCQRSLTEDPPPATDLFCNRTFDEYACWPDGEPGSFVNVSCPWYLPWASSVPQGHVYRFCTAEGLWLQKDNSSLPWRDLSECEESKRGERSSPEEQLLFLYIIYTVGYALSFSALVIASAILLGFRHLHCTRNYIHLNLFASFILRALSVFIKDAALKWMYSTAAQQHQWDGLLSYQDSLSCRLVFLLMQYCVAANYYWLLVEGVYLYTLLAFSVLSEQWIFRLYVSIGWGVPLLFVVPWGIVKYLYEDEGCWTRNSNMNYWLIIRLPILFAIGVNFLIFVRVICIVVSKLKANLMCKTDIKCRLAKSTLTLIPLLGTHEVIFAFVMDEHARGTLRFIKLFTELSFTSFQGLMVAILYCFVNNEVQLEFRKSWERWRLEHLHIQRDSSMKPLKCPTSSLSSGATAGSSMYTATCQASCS
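GLP-1R inverse agonism mode: basal reporter luminescence in engineered HEK293 cells measured after one day of compound exposure at 37 deg C, with a 12 min room-temperature detection step.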
ATXN2 expr inh = inhibitors of ATXN2 expression. HEK-293 ATXN2-luciferase reporter, luminescence, 24 h. Potency, µM (doses to about 57 µM), for inactives: at the highest dose activity change, negative = inhibition, usual class: inhibitors. actives 0.72% (n = 360,000); note: % is set by controls: 0 for no effect and ±100 for the full control effect; nearly all actives have a fitted effect of over 55% in size
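qHTS (up to 57 uM final) was run with 24 h compound exposure of reporter cells at 37 °C. Each well was multiplexed: SteadyGlo luminescence measured ATXN2-luciferase expression after a fluorogenic Gly-Phe-AFC viability readout (25 uM final).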
TGFb SMAD3 inh = inhibitors of TGF-b signaling. Potency, µM (titrated, usually from 46.1 µM), inactives show top-dose activity, negative = inhibition, actives largely listed as inhibitors. actives 1.2% (n = 410,000). HepG2 CAGA-GFP TGF-b/SMAD3 reporter, GFP fluorescence, 18 h; TGF-beta stimulated, 500 pg/mL final. AID 588855; note: % is set by controls: 0 for no effect and ±100 for the full control effect; nearly all actives have a fitted effect of over 65% in size
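HEPG2 CAGA-GFP reporter cells (1000/well, DMEM with 1% FBS) received compounds, then recombinant TGF-beta at 500 pg/mL final for 18 hours at 37 degrees C. Per-cell GFP summed per well was normalised to unstimulated and stimulated DMSO controls before curve fitting.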
GLP1R ag = agonists of human GLP-1 receptor | HEK293 GLP-1R CRE-luciferase, luminescence, 4-6 h; cells express a hypersensitive GLP-1R form | P43220 | actives 0.007% (n = 380,000) | Potency, µM (doses to about 45.6 µM), without a hit: at the top dose activation, actives largely listed as activators; note: % of control where 0% means no effect
ATXN viability = reduces viability in counter-screen for ATXN expression inhibitors; S2 cells (HEK-293 line with an ATXN2-luciferase reporter) viability, CellTiter-Fluor protease fluorescence, 24 h; Potency, µM (titrated, usually from 56.7 µM), hits mostly cytotoxic; AID 651635; actives 0.49% (n = 400,000); note: nearly all actives have a fitted effect of over 40% in size
HepG2 tox-1 = counter-screen for TGF-b inhibitors: cytotoxicity in HepG2 cells | HepG2 CAGA-GFP viability, ATP luminescence, 18 h | Potency, µM (doses to about 46.1 µM), for inactives: top-dose activity change, negative = cytotoxicity, most hits filed as cytotoxic | actives 0.76% (n = 410,000)
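HepG2 CAGA-GFP cells (1000/well, DMEM with 1% FBS) received compound, then TGF-beta at 500 pg/mL final, and were incubated 18 hours at 37 degrees C. Viability was read by CellTiter-Glo luminescence. Media-only wells were set as complete cell-killing and DMSO as no toxicity.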
TGFb confirm = TGF-b pathway inhibition, cherry-pick retest | shares compounds with TGFb SMAD3 inh | HepG2 CAGA-GFP TGF-b reporter, GFP fluorescence, 18 h; cells stimulated with TGF-beta, 500 pg/mL | Potency, µM (top dose mostly 46.1 µM), without a hit: top-dose activity, negative = inhibition, actives largely listed as inhibitors | actives 63% (n = 1,600) | AID 720534; note: % is set by controls: 0 for no effect and ±100 for the full control effect; nearly all actives have a fitted effect of over 65% in size
HepG2 tox-2 = HepG2 cytotoxicity, TGF-b inhibitor counterscreen | shares compounds with TGFb SMAD3 inh | HepG2 CAGA-GFP viability, ATP luminescence, 18 h; cells stimulated with TGF-beta, 500 pg/mL | Potency, µM (doses to about 46.1 µM), for the others: at the highest dose activity, negative = cytotoxicity, most hits filed as inhibitors | actives 27% (n = 1,600) | AID 720535; note: % is set by controls: 0 for no effect and ±100 for the full control effect; nearly all actives have a fitted effect of over 70% in size
CCL64 TGFb inh = TGF-b inhibition, CCL64 orthogonal assay | Potency, µM (top dose mostly 46.1 µM), for the others: top-dose activity, negative = inhibition, hits mostly inhibitors | CCL64 CAGA-GFP reporter, TGF-b stimulated, GFP fluorescence, 18 h | shares compounds with TGFb SMAD3 inh | actives 41% (n = 1,600); note: nearly all actives have a fitted effect of over 65% in size
COP TGFb inh = blocks TGF-b signaling in HepG2 COP reporter; Potency, µM (doses to about 46.1 µM), for inactives: top-dose activity, negative = inhibition, usual class: inhibitors; shares compounds with TGFb SMAD3 inh; HepG2 COP-GFP TGF-b reporter, GFP fluorescence, 18 h; cells stimulated by added recombinant TGF-beta; actives 3% (n = 1,600); AID 720537; note: nearly all actives have a fitted effect of over 70% in size
An asterisk follows results filed as active; [ ] = dose if it differs, or a comment. Calls come from the whole dose curve; as a rule, active = well fitted curve in the direction sought with a large enough effect; inconclusive = small, poorly fitted or top-dose-only effect, or another doubt; inactive = no such curve, though single readings can be large; an effect the other way counts as inactive or inconclusive. Potency is the fitted concentration of half-maximal effect.

What do the screens show for `CCC12CN3CC(CC)(CN(C1)C3c1ccccn1)C2=O` (configuration not stated)?
GLP-1R inv ag: 3%; ATXN2 expr inh: -4%; TGFb SMAD3 inh: -1%; ATXN viability: inactive; HepG2 tox-1: 5%

What do the screens show for `CC12CCC3C(CCC4(O)CC(O)CCC34C=NO)C1(O)CCC2C1=COC(=O)C1` (configuration not stated)?
GLP-1R inv ag: inconclusive; ATXN2 expr inh: inconclusive; TGFb SMAD3 inh: 1µM*; GLP1R ag: -5%; ATXN viability: inconclusive; HepG2 tox-1: -43%; TGFb confirm: 12µM*; HepG2 tox-2: 1µM*; CCL64 TGFb inh: 0.29µM*; COP TGFb inh: 57%

Results for CC(=O)NC(Cc1ccc(N(CCCl)CCCl)cc1)C(=O)O (configuration not stated) ?
GLP-1R inv ag: -2%; ATXN2 expr inh: inconclusive; TGFb SMAD3 inh: 1%; GLP1R ag: -3%; ATXN viability: inactive; HepG2 tox-1: -36%

How did O=C(CNC(=O)OCc1ccccc1)Nc1ccc(Br)cc1C(=O)c1ccccc1Cl do in these assays?
GLP-1R inv ag: inconclusive; ATXN2 expr inh: -1%; TGFb SMAD3 inh: -12%; GLP1R ag: 0%; ATXN viability: inactive; HepG2 tox-1: -49%

How did COC1CC(C)C(OC)c2cc(O)cc(c2O)NC(=O)C(C)=CC=CC(C)C(OC(N)=O)C(C)=CC(C)C1OC (configuration not stated) do in these assays?
GLP-1R inv ag: inconclusive; ATXN2 expr inh: 3.8µM*; TGFb SMAD3 inh: 7.1µM*; GLP1R ag: -16%; ATXN viability: inconclusive; HepG2 tox-1: 1%; TGFb confirm: 0.52µM*; HepG2 tox-2: 5.2µM*; CCL64 TGFb inh: 4.1µM*; COP TGFb inh: 22%

What do the screens show for `CCC(C)C1NC(=O)C2CCCN2C(=O)C(CC(C)C)OC(=O)CCNC(=O)C(C)N(C)C(=O)C(C(C)C)N(C)C1=O` (configuration not stated)?
GLP-1R inv ag: inconclusive; ATXN2 expr inh: inconclusive; TGFb SMAD3 inh: -13%; GLP1R ag: 9%; ATXN viability: inconclusive; HepG2 tox-1: -37%

Results for O=c1[nH]c2ccccc2n1C1CCN(C(c2cccc3ccccc23)c2nnnn2Cc2ccccc2)CC1 (configuration not stated) ?
GLP-1R inv ag: inconclusive; ATXN2 expr inh: inconclusive; TGFb SMAD3 inh: 16µM*; GLP1R ag: -1%; ATXN viability: inconclusive; HepG2 tox-1: -23%; TGFb confirm: 6.5µM*; HepG2 tox-2: -7%; CCL64 TGFb inh: inconclusive; COP TGFb inh: 2%

Results for O=C1NCN(c2ccccc2)C12CCN(C(c1cccs1)c1nnnn1-c1ccc3c(c1)OCCO3)CC2 (configuration not stated) ?
GLP-1R inv ag: -27%; ATXN2 expr inh: -23%; TGFb SMAD3 inh: 13µM*; GLP1R ag: 7%; ATXN viability: inconclusive; HepG2 tox-1: 21%; TGFb confirm: inconclusive; HepG2 tox-2: -27%; CCL64 TGFb inh: 10µM*; COP TGFb inh: 53%

What do the screens show for `C[C@H]1[C@@H]2Cc3ccc(O)cc3[C@@]1(C)CCN2C`?
ATXN2 expr inh: -9%[288 µM]; ATXN viability: inconclusive

What do the screens show for `C[C@]12N[C@@H](Cc3ccccc31)c1ccccc12`?
ATXN viability: inactive

How did O=c1[nH]c2ccccc2n1C1CCN(C(c2cccs2)c2nnnn2-c2ccc3c(c2)OCCO3)CC1 (configuration not stated) do in these assays?
GLP-1R inv ag: inconclusive; ATXN2 expr inh: inconclusive; TGFb SMAD3 inh: 11µM*; GLP1R ag: 0%; ATXN viability: inconclusive; HepG2 tox-1: -6%; TGFb confirm: -83%; HepG2 tox-2: -24%; CCL64 TGFb inh: inconclusive; COP TGFb inh: 54%

Results for Cc1cccc(C)c1-n1nnnc1C(c1cc2ccccc2o1)N1CCC(n2c(=O)[nH]c3ccccc32)CC1 (configuration not stated) ?
GLP-1R inv ag: inconclusive; ATXN2 expr inh: 5.6µM*; TGFb SMAD3 inh: 7.1µM*; GLP1R ag: -1%; ATXN viability: inconclusive; HepG2 tox-1: -8%; TGFb confirm: 5.8µM*; HepG2 tox-2: inconclusive; CCL64 TGFb inh: 5.8µM*; COP TGFb inh: 21%

How did Oc1cccc[c]1[Hg][Cl] do in these assays?
GLP1R ag: -14%

What do the screens show for `NCC(=O)c1cccc([N+](=O)[O-])c1`?
TGFb SMAD3 inh: inconclusive; HepG2 tox-1: 1%
